Test results from the OligoGym collection.

Biological target: ENTHD1
Experiment: pooled miR-30 sensor sort-seq; sequence = guide strand
Conditions: shRNA
Further: reference of the scale not given here.

Row | Sequence | sensor-assay potency score (higher = more potent)
1 | TTATCATCCATCTGAATGCTGG | -0.718
2 | TTTAACTCCTAACACTAGCATC | -1.32
3 | TTAAGTTCTTGGATCACTGTGC | 0.62
4 | TAGAAAACAATATAGAGTGGGA | 0.012
5 | TTTTATTATGTAACCTTCCAAA | -1.23
6 | TTGTGAACTATTCAGACTCATG | -1.36
7 | TATTTGTAAAGATACCATCTGA | -0.616
8 | TACTTGACCAACATGCTGGTAA | 0.494
9 | TTACAATCTCCTTCACTCGGTC | 0.0777

Biological target: ENTPD8
Experiment: as above
Conditions: shRNA

Row | Sequence | sensor-assay potency score (higher = more potent)
10 | TCAACTGTGAGGTTCTGGGGGA | 0.228
11 | TCAAACACGATCCCAAACTTGA | -0.982
12 | TAGCCGCTGAGGTAGCACGGGT | -0.869
13 | TAGTTGACAGTGATCCAACCAA | 0.0426
14 | TCAGCATCTGGTCCCGTCCAAA | -1.74
15 | TTCAACTGTGAGGTTCTGGGGG | 0.121
16 | TAGACGCTGTAGTCGGAGCCGT | -0.675
17 | TTGACCAGCGTCCCCAAGCCGT | -1.42
18 | TAGTCGGAGCCGTAGAGGCGAA | -1.54
19 | TAGCTGTGAGTGTAGACGCTGT | 0.245
20 | TTGCCTGTCCCTTCAACTGTGA | -0.84

Biological target: EPAS1
Experiment: as above
Conditions: shRNA

Row | Sequence | sensor-assay potency score (higher = more potent)
21 | TAGTATGGACAGTTGTGTGTGA | -0.0372
22 | TTAGAAGTCATTGAAGGTGGGG | 0.712
23 | TTAGCTGGAAGTCTTCCCCGTC | -0.236
24 | TACAAGTTGTCCATCTGCTGGT | 0.354
25 | TTTAAGAACATTTCAGAACAGG | -0.533
26 | TTGTGTGTTCGCAGGAAGCTGA | -0.595
27 | TAGAACACCTCCGTCTCCTTGC | 0.306
28 | TAGAAGTCATTGAAGGTGGGGA | 0.421
29 | TTCATGTCCATGCTGTGGCGGC | -0.685
30 | TTTGTCATGGCACTGAAGCAGT | -0.635
31 | TTTGGCAACAACAATAACGAGG | -0.434
32 | TCTGTGGACATGTCTTTGCTTT | -0.503
33 | TTGCTCTTCATACTCCAGCTGT | -0.454
34 | TTTTCTGACAGAAAGATCATGT | 0.329
35 | TTCAGCTTCAGCTTGTTGGAGA | -0.377
36 | TTGAGGTTGACAGTACGGCCTC | -0.329
37 | TTGGGTGAACTTATCATTGGGT | 0.697
38 | TTGAACAGGGATTCAGTCTGGT | 0.262
39 | TAGTTGACACACATGATGCACT | -0.913
40 | TTTCAGGTACAAGTTGTCCATC | -1.4
